# Reference: the supplement of paper PMC11732987, “Enantioselective OTUD7B fragment discovery through chemoproteomics screening and high-throughput optimisation” (Communications Chemistry, 2025)
# Unmarked numbers belong to inactive results.
# Legend:
# Assay in all cases: log2 ratio of Biotin-Ahx-Ub-VS probe labelling (fragment/DMSO); higher = less target engagement (more negative = stronger competition), active = hit call of the paper (q ≤ 0.05, log2 ratio ≤ -1)
# Settings in all cases: compound concentration: 200 uM; treatment time: 3 h
# [1] = biological target: USP16 (UniProt Q9Y5T5)
# Method in brief: (§1)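 Global-median-normalised Spectronaut label-free quantities were compared by unpaired t-test, and values are average log2 ratios of fragment over vehicle. Only proteins with ≥2 unique peptides were used. HEK293T lysate (495 µg per sample) was treated in triplicate with fragment at 200 µM or vehicle for 3 h and then with Biotin-Ahx-Ub-VS at 0.5 µM final for 1 h. Labelled DUBs were then NeutrAvidin-enriched, digested with LysC and trypsin, and run by diaPASEF LC-MS/MS.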
# [2] = biological target: T1, USP19 (UniProt O94966)
# T1 sequence (whole entry): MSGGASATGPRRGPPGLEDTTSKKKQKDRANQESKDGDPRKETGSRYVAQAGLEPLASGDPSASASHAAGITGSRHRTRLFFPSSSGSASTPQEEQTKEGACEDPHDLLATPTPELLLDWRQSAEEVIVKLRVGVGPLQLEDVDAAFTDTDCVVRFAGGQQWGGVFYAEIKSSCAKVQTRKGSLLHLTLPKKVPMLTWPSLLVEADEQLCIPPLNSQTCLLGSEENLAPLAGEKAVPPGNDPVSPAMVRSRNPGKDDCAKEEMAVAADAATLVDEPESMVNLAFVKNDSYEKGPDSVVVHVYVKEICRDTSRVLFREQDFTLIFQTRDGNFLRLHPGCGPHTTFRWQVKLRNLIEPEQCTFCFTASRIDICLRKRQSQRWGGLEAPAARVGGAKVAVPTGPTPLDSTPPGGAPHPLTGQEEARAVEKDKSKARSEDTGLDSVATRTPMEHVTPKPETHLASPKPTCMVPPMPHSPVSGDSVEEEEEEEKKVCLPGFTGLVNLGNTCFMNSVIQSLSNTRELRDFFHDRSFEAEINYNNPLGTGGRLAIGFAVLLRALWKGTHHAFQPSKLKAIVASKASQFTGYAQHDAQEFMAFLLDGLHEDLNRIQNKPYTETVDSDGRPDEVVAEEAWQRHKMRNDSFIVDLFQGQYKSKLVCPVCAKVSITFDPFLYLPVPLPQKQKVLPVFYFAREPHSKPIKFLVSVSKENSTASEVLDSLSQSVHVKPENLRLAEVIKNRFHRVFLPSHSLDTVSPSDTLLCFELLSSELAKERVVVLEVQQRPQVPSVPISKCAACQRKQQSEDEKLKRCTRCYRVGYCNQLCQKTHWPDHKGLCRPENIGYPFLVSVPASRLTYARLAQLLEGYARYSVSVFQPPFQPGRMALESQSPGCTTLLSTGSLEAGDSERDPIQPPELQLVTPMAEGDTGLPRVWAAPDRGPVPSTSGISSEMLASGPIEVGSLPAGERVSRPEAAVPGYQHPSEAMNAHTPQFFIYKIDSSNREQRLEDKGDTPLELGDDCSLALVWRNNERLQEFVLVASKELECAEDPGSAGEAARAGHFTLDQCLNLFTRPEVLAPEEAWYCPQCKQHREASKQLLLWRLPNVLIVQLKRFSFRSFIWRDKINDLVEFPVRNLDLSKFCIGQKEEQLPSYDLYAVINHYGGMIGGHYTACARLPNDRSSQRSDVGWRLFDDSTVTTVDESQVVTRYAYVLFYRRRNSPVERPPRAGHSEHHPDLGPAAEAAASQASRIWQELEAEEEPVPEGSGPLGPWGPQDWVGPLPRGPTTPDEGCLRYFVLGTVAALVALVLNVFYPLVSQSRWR
# Method in brief: as §1
# [3] = biological target: USP24 (UniProt Q9UPU5)
# Method in brief: as §1
# [4] = biological target: T2, USP25 (UniProt Q9UHP3)
# T2 sequence (whole entry): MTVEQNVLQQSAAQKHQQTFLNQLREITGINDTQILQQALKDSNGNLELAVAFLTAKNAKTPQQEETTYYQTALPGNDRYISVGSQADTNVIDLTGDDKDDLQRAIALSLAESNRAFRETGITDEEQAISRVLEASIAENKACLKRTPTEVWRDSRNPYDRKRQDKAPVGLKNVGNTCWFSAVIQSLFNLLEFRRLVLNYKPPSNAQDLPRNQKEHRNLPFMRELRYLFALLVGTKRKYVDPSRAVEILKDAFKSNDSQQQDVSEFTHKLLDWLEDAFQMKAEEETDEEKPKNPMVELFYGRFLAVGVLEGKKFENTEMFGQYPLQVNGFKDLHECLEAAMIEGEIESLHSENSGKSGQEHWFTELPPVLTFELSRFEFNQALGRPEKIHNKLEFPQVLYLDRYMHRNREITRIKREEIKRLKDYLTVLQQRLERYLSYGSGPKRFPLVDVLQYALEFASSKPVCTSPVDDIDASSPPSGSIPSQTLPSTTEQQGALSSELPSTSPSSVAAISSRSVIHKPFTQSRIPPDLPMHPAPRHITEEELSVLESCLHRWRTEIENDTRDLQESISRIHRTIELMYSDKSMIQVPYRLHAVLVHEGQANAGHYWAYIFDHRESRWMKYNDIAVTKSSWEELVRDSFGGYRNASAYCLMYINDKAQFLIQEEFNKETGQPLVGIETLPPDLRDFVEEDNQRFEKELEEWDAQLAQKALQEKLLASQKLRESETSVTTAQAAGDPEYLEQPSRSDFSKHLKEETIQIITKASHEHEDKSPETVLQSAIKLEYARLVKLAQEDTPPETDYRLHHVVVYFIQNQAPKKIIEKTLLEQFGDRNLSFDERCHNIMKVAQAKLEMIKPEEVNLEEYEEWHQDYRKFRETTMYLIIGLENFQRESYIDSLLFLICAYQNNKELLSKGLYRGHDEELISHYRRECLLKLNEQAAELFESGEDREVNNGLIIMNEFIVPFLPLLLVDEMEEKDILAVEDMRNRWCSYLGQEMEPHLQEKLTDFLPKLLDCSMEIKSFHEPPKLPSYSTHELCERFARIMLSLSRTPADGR
# Method in brief: as §1
# [5] = biological target: T3, USP28 (UniProt Q96RU2)
# T3 sequence (whole entry): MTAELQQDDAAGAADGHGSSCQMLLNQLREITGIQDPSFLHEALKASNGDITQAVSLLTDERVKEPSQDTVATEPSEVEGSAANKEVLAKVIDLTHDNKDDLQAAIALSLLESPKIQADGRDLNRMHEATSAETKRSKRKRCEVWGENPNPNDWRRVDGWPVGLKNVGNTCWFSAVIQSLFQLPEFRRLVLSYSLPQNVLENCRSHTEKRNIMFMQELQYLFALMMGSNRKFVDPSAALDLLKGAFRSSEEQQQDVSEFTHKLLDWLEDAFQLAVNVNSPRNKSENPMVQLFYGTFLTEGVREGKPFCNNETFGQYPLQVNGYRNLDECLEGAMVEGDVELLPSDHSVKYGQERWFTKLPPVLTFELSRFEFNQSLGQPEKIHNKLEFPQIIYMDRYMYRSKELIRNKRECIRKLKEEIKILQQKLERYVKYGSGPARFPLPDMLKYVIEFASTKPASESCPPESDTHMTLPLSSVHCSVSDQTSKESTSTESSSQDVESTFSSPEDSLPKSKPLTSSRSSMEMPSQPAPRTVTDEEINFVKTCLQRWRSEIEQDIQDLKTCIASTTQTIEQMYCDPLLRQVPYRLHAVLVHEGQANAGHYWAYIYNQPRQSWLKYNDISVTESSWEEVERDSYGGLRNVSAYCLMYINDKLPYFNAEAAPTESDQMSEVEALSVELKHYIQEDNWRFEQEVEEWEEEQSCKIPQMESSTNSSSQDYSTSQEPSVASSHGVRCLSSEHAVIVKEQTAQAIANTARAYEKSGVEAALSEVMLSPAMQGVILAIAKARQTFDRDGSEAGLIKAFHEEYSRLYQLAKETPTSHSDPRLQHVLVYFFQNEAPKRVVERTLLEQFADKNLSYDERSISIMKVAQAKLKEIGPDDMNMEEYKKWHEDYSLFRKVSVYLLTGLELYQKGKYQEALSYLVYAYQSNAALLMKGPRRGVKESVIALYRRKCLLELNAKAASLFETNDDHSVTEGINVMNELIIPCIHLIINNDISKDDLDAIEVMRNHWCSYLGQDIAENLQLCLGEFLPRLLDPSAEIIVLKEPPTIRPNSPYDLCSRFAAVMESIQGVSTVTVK
# Method in brief: as §1
# Chain of USP16 (Q9Y5T5 whole entry, looked up, the tested form may be a part): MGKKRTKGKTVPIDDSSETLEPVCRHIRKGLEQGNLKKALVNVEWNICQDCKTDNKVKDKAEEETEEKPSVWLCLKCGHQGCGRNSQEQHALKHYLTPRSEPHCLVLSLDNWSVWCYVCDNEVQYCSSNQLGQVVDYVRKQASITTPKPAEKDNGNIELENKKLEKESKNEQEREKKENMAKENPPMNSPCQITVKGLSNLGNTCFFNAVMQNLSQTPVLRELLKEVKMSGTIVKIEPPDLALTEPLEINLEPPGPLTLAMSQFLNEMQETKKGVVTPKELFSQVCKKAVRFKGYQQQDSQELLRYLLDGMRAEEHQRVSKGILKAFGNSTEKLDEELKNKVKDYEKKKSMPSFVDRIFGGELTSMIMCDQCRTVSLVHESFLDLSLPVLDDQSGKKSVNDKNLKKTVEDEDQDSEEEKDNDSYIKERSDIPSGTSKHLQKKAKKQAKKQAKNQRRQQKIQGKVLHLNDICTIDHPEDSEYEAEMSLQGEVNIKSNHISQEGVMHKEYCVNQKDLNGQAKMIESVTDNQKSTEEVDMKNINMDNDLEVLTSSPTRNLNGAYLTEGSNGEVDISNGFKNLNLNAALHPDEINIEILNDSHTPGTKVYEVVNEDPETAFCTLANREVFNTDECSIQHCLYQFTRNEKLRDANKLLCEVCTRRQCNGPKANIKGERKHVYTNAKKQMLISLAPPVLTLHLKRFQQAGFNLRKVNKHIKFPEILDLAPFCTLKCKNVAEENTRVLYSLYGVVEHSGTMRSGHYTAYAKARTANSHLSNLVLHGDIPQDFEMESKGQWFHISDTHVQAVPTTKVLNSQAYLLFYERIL
# Chain of USP24 (Q9UPU5 whole entry): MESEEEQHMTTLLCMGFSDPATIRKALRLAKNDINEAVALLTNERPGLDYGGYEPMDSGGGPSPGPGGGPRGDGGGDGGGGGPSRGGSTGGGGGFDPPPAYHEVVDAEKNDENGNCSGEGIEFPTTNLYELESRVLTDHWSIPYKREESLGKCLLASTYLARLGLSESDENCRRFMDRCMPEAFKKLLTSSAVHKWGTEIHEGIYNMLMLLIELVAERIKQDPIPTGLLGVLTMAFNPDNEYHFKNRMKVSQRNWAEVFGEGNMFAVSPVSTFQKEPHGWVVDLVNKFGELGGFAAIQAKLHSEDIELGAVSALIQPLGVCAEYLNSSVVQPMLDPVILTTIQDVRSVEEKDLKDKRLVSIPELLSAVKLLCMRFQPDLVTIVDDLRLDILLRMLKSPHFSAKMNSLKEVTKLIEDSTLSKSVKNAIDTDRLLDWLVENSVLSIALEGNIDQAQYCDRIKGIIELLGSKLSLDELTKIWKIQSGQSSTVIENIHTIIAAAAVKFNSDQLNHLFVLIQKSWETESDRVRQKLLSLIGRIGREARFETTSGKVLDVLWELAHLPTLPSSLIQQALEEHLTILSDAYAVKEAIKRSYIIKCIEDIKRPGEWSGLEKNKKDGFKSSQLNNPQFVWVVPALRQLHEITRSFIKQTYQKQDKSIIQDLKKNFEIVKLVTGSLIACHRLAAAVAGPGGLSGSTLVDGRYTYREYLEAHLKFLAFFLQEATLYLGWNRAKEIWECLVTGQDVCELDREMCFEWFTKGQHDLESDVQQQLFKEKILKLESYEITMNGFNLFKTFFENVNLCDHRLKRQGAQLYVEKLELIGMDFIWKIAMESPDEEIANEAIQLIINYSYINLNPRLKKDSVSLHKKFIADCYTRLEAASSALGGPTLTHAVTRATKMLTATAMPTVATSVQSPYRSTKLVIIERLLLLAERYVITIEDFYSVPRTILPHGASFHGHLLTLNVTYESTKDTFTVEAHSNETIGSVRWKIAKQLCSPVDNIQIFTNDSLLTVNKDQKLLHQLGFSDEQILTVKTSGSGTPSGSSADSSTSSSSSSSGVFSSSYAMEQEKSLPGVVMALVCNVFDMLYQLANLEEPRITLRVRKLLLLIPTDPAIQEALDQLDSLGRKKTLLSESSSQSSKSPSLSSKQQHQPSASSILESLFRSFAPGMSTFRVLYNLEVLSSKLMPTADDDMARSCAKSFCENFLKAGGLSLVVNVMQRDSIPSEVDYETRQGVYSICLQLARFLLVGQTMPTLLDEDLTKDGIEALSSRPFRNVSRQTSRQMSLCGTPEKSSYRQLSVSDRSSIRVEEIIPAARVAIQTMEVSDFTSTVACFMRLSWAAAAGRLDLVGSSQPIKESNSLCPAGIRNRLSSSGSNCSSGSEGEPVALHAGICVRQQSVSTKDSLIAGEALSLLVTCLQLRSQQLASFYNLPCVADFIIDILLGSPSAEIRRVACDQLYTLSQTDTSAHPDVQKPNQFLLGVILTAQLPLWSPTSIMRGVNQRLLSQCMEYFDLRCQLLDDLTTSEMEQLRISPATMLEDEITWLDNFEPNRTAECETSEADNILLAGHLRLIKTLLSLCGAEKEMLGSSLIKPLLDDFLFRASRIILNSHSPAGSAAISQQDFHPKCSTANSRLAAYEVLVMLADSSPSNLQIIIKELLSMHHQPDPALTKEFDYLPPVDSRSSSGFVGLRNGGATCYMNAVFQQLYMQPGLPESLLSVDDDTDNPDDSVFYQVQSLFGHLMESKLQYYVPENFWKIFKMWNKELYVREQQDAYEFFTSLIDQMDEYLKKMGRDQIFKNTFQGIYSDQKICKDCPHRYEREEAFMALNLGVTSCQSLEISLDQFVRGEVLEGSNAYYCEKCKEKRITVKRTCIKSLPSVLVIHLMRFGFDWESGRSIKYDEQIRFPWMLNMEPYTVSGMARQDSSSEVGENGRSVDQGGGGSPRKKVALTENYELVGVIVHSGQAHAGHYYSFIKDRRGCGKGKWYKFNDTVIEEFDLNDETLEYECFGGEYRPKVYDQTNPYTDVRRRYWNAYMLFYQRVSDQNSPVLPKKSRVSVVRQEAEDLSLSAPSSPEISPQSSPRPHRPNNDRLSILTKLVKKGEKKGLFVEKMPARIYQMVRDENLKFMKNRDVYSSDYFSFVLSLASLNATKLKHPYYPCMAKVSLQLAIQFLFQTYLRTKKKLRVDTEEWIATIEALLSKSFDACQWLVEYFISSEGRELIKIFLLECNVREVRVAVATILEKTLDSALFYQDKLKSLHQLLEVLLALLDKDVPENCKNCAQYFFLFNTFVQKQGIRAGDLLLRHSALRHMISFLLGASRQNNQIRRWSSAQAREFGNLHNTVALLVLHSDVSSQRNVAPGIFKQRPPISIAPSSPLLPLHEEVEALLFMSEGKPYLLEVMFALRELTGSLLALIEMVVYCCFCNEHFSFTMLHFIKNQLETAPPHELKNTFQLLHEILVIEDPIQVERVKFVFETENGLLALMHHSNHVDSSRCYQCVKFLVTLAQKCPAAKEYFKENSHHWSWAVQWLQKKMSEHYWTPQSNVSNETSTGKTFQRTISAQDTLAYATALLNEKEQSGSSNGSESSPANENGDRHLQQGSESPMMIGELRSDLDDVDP
smiles,measurement,setting,value
O=C(CCl)Nc1ccc(N2CCCC2=O)cc1,log2 ratio of Biotin-Ahx-Ub-VS probe labelling,[1],0.0122
same,log2 ratio of Biotin-Ahx-Ub-VS probe labelling,[2],-0.0288
same,log2 ratio of Biotin-Ahx-Ub-VS probe labelling,[3],-0.284
same,log2 ratio of Biotin-Ahx-Ub-VS probe labelling,[4],-1.8 (active)
same,log2 ratio of Biotin-Ahx-Ub-VS probe labelling,[5],-1.25 (active)
